Test results as given in PubChem BioAssay AID623972 (The Scripps Research Institute Molecular Screening Center, 2012).
“And” between values parts separate entries of the source, which are not always exact repeats. Equal entries are not always repeated. The source made the active and inactive calls. The rule behind the calls is not given here.

Assay: compound-DNA interaction, EtBr readout – biochemical, fluorescence, ethidium bromide, artefact control for HCV NS3 helicase inhibitor project, late-stage follow-up (AID 623972)
Conditions: DNA binding, ethidium bromide displacement fluorescence

IC50, active:
Cc1ccc2nc(-c3ccc4nc(-c5ccc6nc(-c7ccc8nc(-c9ccc(N)cc9)sc8c7)sc6c5)sc4c3)sc2c1S(=O)(=O)O 15 µM and 76 µM, CN1CCN(Cc2cc(CN3CCN(C)CC3)c(O)c(=O)c(CN3CCN(C)CC3)c2)CC1 31 µM, Cc1cc(C(O)(c2ccc(Nc3ccccc3)cc2)c2ccc(Nc3ccc(S(=O)(=O)O)cc3)cc2)ccc1N (stereo not drawn) 4 µM, Cc1ccc2nc(-c3ccc4nc(-c5ccc6nc(-c7ccc(N)cc7)sc6c5)sc4c3)sc2c1S(=O)(=O)O 55 µM, Cc1ccc2nc(-c3ccc4nc(-c5ccc6nc(-c7ccc(N)cc7)sc6c5)sc4c3)sc2c1S(=O)(=O)O (tested in a mixture with another compound) 73 µM

IC50, inactive:
CCOc1ccc2c(NNC(=O)c3cnccn3)c3c(nc2c1)CCCC3 > 100 µM, Cc1ccc2nc(-c3ccc(N)cc3)sc2c1S(=O)(=O)O > 100 µM, Cc1cc2sc(-c3ccc(N)cc3)nc2cc1S(=O)(=O)O > 100 µM, Cc1cc2sc(-c3ccc4nc(-c5ccc(N)cc5)sc4c3)nc2cc1S(=O)(=O)O > 100 µM, COc1cccc2c(=O)c3cc(Cl)cc(C(=O)Nc4cc(Cl)ccn4)c3[nH]c12 > 100 µM, CCN(CC)c1ccc(-c2nc3ccc(-c4nc5ccc(C)c(S(=O)(=O)O)c5s4)cc3s2)cc1 > 100 µM, CCN(CC)c1ccc(-c2nc3ccc(C)c(S(=O)(=O)O)c3s2)cc1 > 100 µM, Cc1ccc2nc(-c3ccc4nc(-c5ccc(N)cc5)sc4c3)sc2c1S(=O)(=O)O > 100 µM
